An excerpt weighted towards active compounds, which were near 28% of everything screened.
CYP2C19 activ: cytochrome P450 2C19 (human) activation; P33261; recombinant CYP2C19, luciferin-H EGE luminescence; hits give high values; 0 = fully inhibited enzyme, 1 = untreated enzyme; activation factor at 5 µM; 96,000 tested, under 10 active;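 active means activation factor of at least 2 at 5 µM in the primary screen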;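 further: 0 = wells with 2.5 mM tranylcypromine and 1 = vehicle-only wells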
Target sequence (P33261 whole entry, looked up): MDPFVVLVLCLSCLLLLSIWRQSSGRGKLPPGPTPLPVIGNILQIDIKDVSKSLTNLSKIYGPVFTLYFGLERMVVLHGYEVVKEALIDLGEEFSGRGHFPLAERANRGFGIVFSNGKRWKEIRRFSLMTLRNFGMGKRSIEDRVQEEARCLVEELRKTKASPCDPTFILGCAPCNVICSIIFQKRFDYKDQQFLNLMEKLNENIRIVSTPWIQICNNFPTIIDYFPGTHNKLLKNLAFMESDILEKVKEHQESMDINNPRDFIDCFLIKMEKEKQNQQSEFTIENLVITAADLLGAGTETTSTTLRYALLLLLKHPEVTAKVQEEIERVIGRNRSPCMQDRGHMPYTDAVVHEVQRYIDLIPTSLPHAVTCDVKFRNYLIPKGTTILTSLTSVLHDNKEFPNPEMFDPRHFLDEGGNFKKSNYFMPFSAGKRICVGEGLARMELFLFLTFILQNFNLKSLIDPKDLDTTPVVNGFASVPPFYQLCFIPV
PLK1 kinase inh: blocks human PLK1 kinase activity. P53350. inhibition, % at 10 µM. recombinant PLK1 kinase, TR-FRET peptide phosphorylation. 97,000 tested, 0.53% active;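 active means inhibition of 50% or more in the single-concentration screen; inactive means inhibition below 50%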;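 further: 0% = DMSO max control and 100% = H-89 dihydrochloride min control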
CYP2C19 inhib: blocks human cytochrome P450 2C19 | CYP2C19 Supersomes, luciferin-H EGE luminescence, 30 min | inhibition, % at 5 µM | 96,000 tested, 21% active | AID 778;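 active means CYP2C19 inhibition above a set limit at 5 µM in the primary screen, cut at about 50% in these data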;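 further: plate controls were negative control wells for no effect and 2.5 mM tranylcypromine positive control for full effect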
CYP2C9 activ: CYP2C9 (human) activation; activation factor at 5 µM; P11712; recombinant CYP2C9, luciferin-H conversion, luminescence; hits give high values; factor 1 = untreated enzyme, 0 = blocked; 96,000 tested, 1.4% active;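 active means activation factor of 2 or more for CYP2C9 at a 5 µM dose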;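 further: 0 = sulfaphenazole-blocked wells and 1 = vehicle-only wells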
CYP2C9 inh: inhibitors of human CYP2C9; P11712; CYP2C9 Supersomes, luciferin-H conversion, luminescence; inhibition, % at 5 µM; 96,000 tested, 20% active;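 active means blocking of liver enzyme CYP2C9 beyond about 50% at 5 µM, limit read from the data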
PLK1 PBD inh: Plk1 (human) PBD binding inhibition | P53350 | AID 693 | Plk1 PBD phosphopeptide binding, fluorescence polarization | 97,000 tested, 0.13% active | inhibition, %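 (tested at about 20 µM)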; in the data active means inhibition above about 34%, passing the limit was not always enough
Active calls of the source: *.

How did N#CCCN(C1CCCCC1)S(=O)(=O)CCOc1ccccc1 do in these assays?
CYP2C19 activ: 0.6; CYP2C19 inhib: 36; CYP2C9 activ: 0.7; CYP2C9 inh: 26

Results for O=c1oc2ccccc2c(Nc2cccc3ccccc23)c1[N+](=O)[O-] ?
CYP2C19 activ: 0.1; PLK1 kinase inh: -6; CYP2C19 inhib: 91*; CYP2C9 activ: 0.4; CYP2C9 inh: 62*; PLK1 PBD inh: -33

How did CCC(Cc1ccccc1)NC(=O)C1CCC(CNc2c(N3CCCC3)c(=O)c2=O)CC1 (configuration not stated) do in these assays?
CYP2C19 activ: 0.9; PLK1 kinase inh: -8; CYP2C19 inhib: 10; CYP2C9 activ: 0.9; CYP2C9 inh: 8; PLK1 PBD inh: -21

Results for O=S(=O)(NCc1ccc2c(c1)OCO2)c1cccc(S(=O)(=O)N2CCOCC2)c1 ?
CYP2C19 activ: 0.3; PLK1 kinase inh: -12; CYP2C19 inhib: 75*; CYP2C9 activ: 0.7; CYP2C9 inh: 35; PLK1 PBD inh: -13

Results for O=C(NC1CCCCNC1=O)c1ccc(Cl)cc1 (configuration not stated) ?
CYP2C19 activ: 1.1; PLK1 kinase inh: -9; CYP2C19 inhib: -14; CYP2C9 activ: 0.5; CYP2C9 inh: 52*; PLK1 PBD inh: -3

How did CCCCNS(=O)(=O)c1ccc(S(=O)(=O)NCc2ccncc2)cc1 do in these assays?
PLK1 kinase inh: -11; PLK1 PBD inh: 14

What do the screens show for `O=C(Nc1nc2ccccc2s1)C1CC(=O)N(c2ccc(Cl)cc2)C1` (configuration not stated)?
CYP2C19 activ: 0.8; PLK1 kinase inh: -6; CYP2C19 inhib: 20; CYP2C9 activ: 0.5; CYP2C9 inh: 54*; PLK1 PBD inh: 17

How did COc1cnc(SCc2c(Cl)cccc2Cl)nc1Cl do in these assays?
CYP2C19 activ: 0.5; PLK1 kinase inh: -2; CYP2C19 inhib: 45; CYP2C9 activ: 1; CYP2C9 inh: 2; PLK1 PBD inh: -2

What do the screens show for `c1ccc(Cn2nnc3c(N4CCOCC4)ncnc32)cc1`?
CYP2C19 activ: 0.2; PLK1 kinase inh: 10; CYP2C19 inhib: 76*; CYP2C9 activ: 0.9; CYP2C9 inh: 13; PLK1 PBD inh: 8

How did O=C(Nc1ccc2c(c1)OCO2)C1CCN(S(=O)(=O)c2cccc3cccnc23)CC1 do in these assays?
CYP2C19 activ: 0.7; PLK1 kinase inh: -3; CYP2C19 inhib: 32; CYP2C9 activ: 2.8*; CYP2C9 inh: -179; PLK1 PBD inh: 25

What do the screens show for `CCOC(=O)C1=C(C)N=C2SCCC(=O)N2[C@@H]1/C=C/c1ccccc1`?
CYP2C19 activ: 0.7; PLK1 kinase inh: -1; CYP2C19 inhib: 33; CYP2C9 activ: 0.5; CYP2C9 inh: 50; PLK1 PBD inh: 16

How did CCc1nnc(NC(=O)c2cc(S(=O)(=O)N(CC)CC)ccc2Cl)s1 do in these assays?
CYP2C19 activ: 1; PLK1 kinase inh: -11; CYP2C19 inhib: -4; CYP2C9 activ: 0.6; CYP2C9 inh: 37; PLK1 PBD inh: -10

How did CCCCOc1ccc(-c2nc(=S)[nH][nH]2)cc1 do in these assays?
CYP2C19 activ: 1; PLK1 kinase inh: 0; CYP2C19 inhib: 3; CYP2C9 activ: 0.8; CYP2C9 inh: 16; PLK1 PBD inh: -6

What do the screens show for `Cc1cc(C)n(-c2nc3ccccc3c(=O)n2OCc2ccc(Cl)cc2)n1`?
CYP2C19 activ: 0; PLK1 kinase inh: -7; CYP2C19 inhib: 98*; CYP2C9 activ: 0.7; CYP2C9 inh: 26; PLK1 PBD inh: 6

What do the screens show for `Cc1ccc2c(c1)nnn2C1CCN(S(=O)(=O)c2ccc3ccccc3c2)CC1`?
PLK1 kinase inh: -9; PLK1 PBD inh: -18

Results for COc1ccc(C)cc1S(=O)(=O)N(C)CC(=O)NC1CCCCC1 ?
CYP2C19 activ: 0.8; PLK1 kinase inh: -11; CYP2C19 inhib: 22; CYP2C9 activ: 0.9; CYP2C9 inh: 7; PLK1 PBD inh: 18

Results for Cc1ccc(S(=O)(=O)N(C)CC(=O)N2CCCc3ccccc32)cc1 ?
CYP2C19 activ: 0.7; PLK1 kinase inh: -4; CYP2C19 inhib: 30; CYP2C9 activ: 2.7*; CYP2C9 inh: -172; PLK1 PBD inh: -6

How did Cc1ccccc1NC(C)C(=O)N/N=C/c1ccccc1OCc1cccc(Br)c1 (configuration not stated) do in these assays?
CYP2C19 activ: 0.5; PLK1 kinase inh: -11; CYP2C19 inhib: 48; CYP2C9 activ: 0.2; CYP2C9 inh: 76*; PLK1 PBD inh: 35

How did COc1ccc2[nH]c(=O)c(CN(Cc3cccs3)Cc3nnnn3C(C)(C)C)cc2c1 do in these assays?
CYP2C19 activ: 0.1; PLK1 kinase inh: -11; CYP2C19 inhib: 91*; CYP2C9 activ: 0.1; CYP2C9 inh: 88*; PLK1 PBD inh: -1

What do the screens show for `Cn1cnnc1SCCNS(=O)(=O)c1ccccc1`?
CYP2C19 activ: 1; PLK1 kinase inh: -2; CYP2C19 inhib: 3; CYP2C9 activ: 1; CYP2C9 inh: -3; PLK1 PBD inh: 19

Results for COC(=O)c1cccc(NC(=O)Cc2coc3cc(OC)ccc23)c1 ?
PLK1 kinase inh: -5; PLK1 PBD inh: -18

How did CC(C)CCNC(=O)CN(C)S(=O)(=O)c1cccc2nsnc12 do in these assays?
CYP2C19 activ: 0.7; PLK1 kinase inh: -2; CYP2C19 inhib: 25; CYP2C9 activ: 0.5; CYP2C9 inh: 50*; PLK1 PBD inh: 15

How did CS(=O)(=O)N1CCC(C(=O)Nc2ccccc2Sc2ccccc2)CC1 do in these assays?
CYP2C19 activ: 0.7; PLK1 kinase inh: -10; CYP2C19 inhib: 26; CYP2C9 activ: 0.8; CYP2C9 inh: 18; PLK1 PBD inh: -11

How did N#C/C(=C\N1CCOCC1)c1ccccc1 do in these assays?
CYP2C19 activ: 0.4; PLK1 kinase inh: -4; CYP2C19 inhib: 57*; CYP2C9 activ: 0.8; CYP2C9 inh: 24; PLK1 PBD inh: -15

How did Cc1cccc(-n2ccnc2SCC(=O)Nc2cc(C)on2)c1 do in these assays?
CYP2C19 activ: 0.8; PLK1 kinase inh: -7; CYP2C19 inhib: 25; CYP2C9 activ: 0.8; CYP2C9 inh: 16; PLK1 PBD inh: 4

How did Cc1cccc(-c2nc(CS(=O)CC(=O)NCc3cccs3)c(C)o2)c1 (configuration not stated) do in these assays?
CYP2C19 activ: 0.6; PLK1 kinase inh: -11; CYP2C19 inhib: 37; CYP2C9 activ: 0.4; CYP2C9 inh: 60*; PLK1 PBD inh: 9

Results for O=C(COC(=O)CCC(=O)c1cccs1)Nc1ccc(S(=O)(=O)N2CCOCC2)cc1 ?
CYP2C19 activ: 0.8; CYP2C19 inhib: 21; CYP2C9 activ: 0.1; CYP2C9 inh: 89*

Screening data: PubChem BioAssay, several laboratories
